# Laboratory results taken from PubChem BioAssay (NCATS).
# Activity calls are given as the source filed them. Calls come from the whole dose curve.
# Molecular target: Tumor susceptibility gene 101 protein (Homo sapiens) (UniProt Q99816)
# Assay: qHTS Validation Assay for Iinhibitors of HIV-1 Budding by Blocking the Interaction of PTAP/TSG101 (AID 485342)
# Settings: TSG101-PTAP binding, fluorescence polarization, 4-point titration; series mostly up to 115 µM
# Excerpt: NIH Molecular Libraries Probe Production Network [MLPCN]
# NIH Chemical Genomics Center [NCGC]
# PI Name: Dr. Eric Freed, NCI
# Stages of the HIV-1 replication cycle, specifically virus assembly and release, provide underexploited targets for the development of novel antiviral inhibitors. The late stages of HIV-1 replication are mediated by the Gag precursor protein, Pr55Gag. Expression of Pr55Gag is both necessary and sufficient for the production of virus-like particles from Gag-expressing cells. The Gag protein hijacks key host proteins involved in endocytic machinery of the host cell to promote endosomal processing and viral budding. The budding process requires a direct interaction between a […] (PTAP) motif in the p6 domain of Gag and the cellular endosomal sorting protein known as Tsg101. In this way, the Gag PTAP motif promotes the host cells to recruit viral particles to the plasma membrane where the new viral particles are released, effectively turning the host cells into viral factories. A fluorescence anisotropy assay has been developed to quantitatively measure the PTAP-Tsg101 interaction which can be used to screen for inhibitors of this interaction.
# NCGC Assay Protocol Summary:
# Two uL of the Tsg101 binding domain in buffer (10 mM HEPES pH 7.5; 0.15 M NaCl, 0.01% Tween 20; 3 mM EDTA;0.1 mM TCEP) was dispensed into Greiner black MB 1536-well plates (final concentration 10 uM). Then, 23 nL of compounds or DMSO were delivered to each well using a pin tool. Finally, 2 uL of a FITC-labeled peptide containing the PTAP motif (1) in the same buffer was dispensed (50 nM final concentration) and the binding was allowed to proceed for 20 min. at r.t. Fluorescent polarization was determined using FITC excitation and polarized emission filters on a Perkin Elmer Viewlux.
# Keywords: Tsg101, PTAP, Gag, HIV, fluorescent polarization, MLSMR, MLPCN, NIH Roadmap, qHTS, NCGC
# Chain of Tumor susceptibility gene 101 protein (Homo sapiens) (Q99816 whole entry, looked up): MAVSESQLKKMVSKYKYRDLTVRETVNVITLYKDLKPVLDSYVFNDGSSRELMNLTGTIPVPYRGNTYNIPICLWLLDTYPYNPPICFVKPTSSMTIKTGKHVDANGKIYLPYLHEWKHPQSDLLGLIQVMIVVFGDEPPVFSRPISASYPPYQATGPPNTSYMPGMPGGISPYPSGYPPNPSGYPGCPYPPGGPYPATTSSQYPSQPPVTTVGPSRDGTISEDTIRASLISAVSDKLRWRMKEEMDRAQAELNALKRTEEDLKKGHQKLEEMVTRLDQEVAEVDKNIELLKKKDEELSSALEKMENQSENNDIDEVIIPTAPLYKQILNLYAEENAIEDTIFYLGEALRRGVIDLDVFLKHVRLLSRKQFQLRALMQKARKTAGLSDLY
row,SMILES,outcome
1,CSC(N)=NCCC[C@H](N)C(=O)O,inactive
2,c1ccc2c(c1)CC(N1CCN(c3cccc4c3OCCO4)CC1)C2,inactive
3,Cc1nc(N=Nc2ccc(C(=O)O)cc2)c(COP(=O)(O)O)c(C=O)c1O,inactive
4,N[C@@H](Cc1ccc(O)c(I)c1)C(=O)O,inactive
5,O=C(O)CCC/C=C\C[C@@H]1[C@@H](/C=C/[C@H](O)C2Cc3ccccc3C2)[C@@H](F)C[C@@H]1O,inactive
6,NC[C@@H]1O[C@H](c2ccccc2)Cc2c1ccc(O)c2O,inactive
7,CC(=O)[C@H]1CCC2C3CC=C4C[C@@H](OS(=O)(=O)O)CC[C@]4(C)C3CC[C@@]21C (stereo not given in full),inactive
8,CCCCCC[C@@H]([C@@H](C)O)n1cnc2c(N)ncnc21,inactive
9,O[Si](CCCN1CCCCC1)(c1ccc(F)cc1)C1CCCCC1 (stereo not given),inactive
10,Cc1ccc([N+](=O)[O-])cc1S(=O)(=O)N(C)C,inactive
11,NCCC1CCCC(CCN)N1 (stereo not given),inactive
12,NC1CONC1=O (stereo not given),inactive
13,Nc1ncnc2c1nc(Br)n2C1OC2COP(=O)(O)O[C@@H]2C1O (stereo not given in full),inactive
14,NCCCNCCCCNCCCN,inactive
15,Cn1c(=O)c2c(nc(/C=C/c3cccc(Cl)c3)n2C)n(C)c1=O,inactive
16,Cn1cc(C(=O)OCC2CCN(CCNS(C)(=O)=O)CC2)c2ccccc21,inactive
17,CCCc1c(OCCCOc2ccc(OCC(=O)O)cc2)ccc(C(C)=O)c1O,inactive
18,O=c1[nH]c2ccccc2c2ccccc12,inactive
19,O=C(O)C1CCNCC1,inactive
20,N[C@H](C(=O)O)c1cc(O)cc(O)c1,inactive

row,SMILES,outcome
1,CCCCCCCCCCCCCCSCC(=O)O,inactive
2,CCC1(O)CC2CN(CCc3c([nH]c4ccccc34)[C@@](C(=O)OC)(c3cc4c(cc3OC)N(C=O)C3[C@]45CCN4CC=C[C@@](CC)([C@@H](OC(C)=O)[C@]3(O)C(=O)OC)[C@H]45)C2)C1 (stereo not given in full),inactive
3,NOCC(=O)O,inactive
4,COC(=O)C(C)(N)Cc1ccc(O)cc1 (stereo not given),inactive
5,N[C@@H](Cc1c[nH]c2ccccc12)C(=O)O,inactive
6,Oc1ccc(/C=C/c2ccc(/C=C/c3ccc(O)cc3)c(Br)c2)cc1,inactive
7,N#CC(C#N)=C(N)/C(C#N)=C/c1ccc(O)cc1,inactive
8,CC(C)(C)NCC(O)COc1cccc2[nH]c(=O)[nH]c12 (stereo not given),inactive
9,CCCn1c(=O)c2[nH]c(-c3ccc(S(=O)(=O)O)cc3)nc2n(CCC)c1=O,inactive
10,NC(Cc1cccc(-c2ccccc2CP(=O)(O)O)c1)C(=O)O (stereo not given),inactive
11,C[C@]12C=CC(=O)C=C1CC[C@@H]1C2=CC[C@]2(C)[C@@H](C(=O)CN3CCN(c4cc(N5CCCC5)nc(N5CCCC5)n4)CC3)CC[C@@H]12,inactive
12,CC(N)(Cc1ccc(O)c(O)c1)C(=O)O (stereo not given),inactive
13,Cc1cc(Cn2cnc3c2C[C@@H](C(=O)O)N(C(=O)C(c2ccccc2)c2ccccc2)C3)ccc1N,inactive
14,NC1CCN(O)C1=O (stereo not given),inactive
15,COC(=O)C1=C(C)NC(C)=C([N+](=O)[O-])C1c1ccccc1C(F)(F)F (stereo not given),inactive
16,O=[N+]([O-])c1cccc2c(Br)[nH]nc12,inactive
17,O=C(c1ccc2c(c1)OCCO2)N1CCCCC1,inactive
18,c1ccc(C2CN3CCSC3=N2)cc1 (stereo not given),inactive
19,CC(=O)N[C@@H](Cc1c[nH]c2ccccc12)C(=O)OCc1cc(C(F)(F)F)cc(C(F)(F)F)c1,inactive
20,Cc1cccc(C)c1OCC(N)C(C)C (stereo not given),inactive
